Screening results (PubChem)
The full list was thinned out, with hits kept by preference.
Marburg entry inh = inhibitors of Marburg virus binding or cell entry; 300,000 tested, 1.8% active; AID 540276; Potency, µM (series often up to 37.8 µM), for inactives: top-dose activity change, negative = inhibition, hits mostly inhibitors; Marburg virus pseudotyped entry inhibition, cell reporter; calls by dose curve; tested in HEK293 cells; further: potency means the concentration at half of the fitted maximal effect; on the % scale 0 is the no-effect control and ±100 the full control effect
VACV mCherry inh = vaccinia inhibition (mCherry reporter); AID 720579; 310,000 tested, 0.63% active; Potency, µM (doses to about 36.5 µM), inactives show at the highest dose activity change, negative = inhibition, usual class: inhibitors; Vaccinia virus mCherry reporter infection, fluorescence; calls by dose curve; tested in A549 cells; further: potency means the concentration at half of the fitted maximal effect; on the % scale 0 is the no-effect control and ±100 the full control effect; nearly all actives have a fitted effect of over 35% in size
Vaccinia Venus = vaccinia inhibition (Venus reporter) | Vaccinia virus Venus reporter expression, fluorescence | Potency, µM (series often up to 36.5 µM), for the others: at the highest dose activity change, negative = inhibition, actives largely listed as inhibitors | 330,000 tested, 0.46% active | AID 720580; calls by dose curve; tested in A549 cells; further: potency means the concentration at half of the fitted maximal effect; on the % scale 0 is the no-effect control and ±100 the full control effect; nearly all actives have a fitted effect of over 30% in size
Cycloheximide cs = counter-screen for Shiga toxin inhibitors: cycloheximide protein synthesis inhibition | cell reporter, cycloheximide protein synthesis inhibition counterscreen | max response, % | 300,000 tested, 12% active | AID 2314; in the data active means max response mostly above about 13%, no sharp cut-off; inactive means mostly below about 14%; further: read at 38.3 µM for the half of the compounds with a filed dose; 0% is about no effect
Lassa entry inh = Lassa virus entry inhibition; 300,000 tested, 1.2% active; Lassa virus pseudotype entry inhibition, cell reporter; Potency, µM (series often up to 37.9 µM), for the others: at the highest dose activity change, negative = inhibition, usual class: inhibitors; calls by dose curve; tested in HEK293 cells; further: potency means the concentration at half of the fitted maximal effect; on the % scale 0 is the no-effect control and ±100 the full control effect; nearly all actives have a fitted effect of over 50% in size
Shiga inhibitor = inhibitors of Shiga toxin in Vero cells. Vero cells, Shiga toxin protein synthesis inhibition reporter. inhibition, % at 38.7 µM. 290,000 tested, 9.2% active. AID 2315; in the data active means inhibition mostly above about 28%, no sharp cut-off; inactive means mostly below about 43%; further: 0% is about no effect
Starred values were filed as active, the others as inactive; i = inactive; ? = inconclusive; · = no result given; [ ] = remark or other dose.

SMILES	Marburg entry inh	VACV mCherry inh	Vaccinia Venus	Cycloheximide cs	Lassa entry inh	Shiga inhibitor
O=C(Nc1nc2cc3c(cc2s1)OCCO3)c1cccs1	·	-11%	-5%	27*	·	13
COC(=O)c1cc(OC)c(OC)cc1NCC(=O)Nc1cccc(C(F)(F)F)c1	10µM*	-28%	-21%	-3	-11%	1
CCNC(=S)Nc1ccc(Cl)cc1	1%	-22%	-5%	-1	5%	12
Cc1cccc(NC(=O)C2CCN(S(=O)(=O)c3cccc4nsnc34)CC2)c1C	1%[46.1 µM]	-11%	-8%	·	-5%[46.1 µM]	·
Cc1nc2oc3ccc(F)cc3c(=O)c2cc1C(=O)O	18%[46.1 µM]	i	-7%	27*	3%[46.1 µM]	30
COC(=O)c1ccccc1C(=O)N1CC(O)CO1 (centres undefined)	-10%[46.1 µM]	i	60%	-4	-2%[46.1 µM]	-3
COc1ccc(Cl)cc1NC(=O)N1CCC2(CC1)Oc1ccccc1C(=O)N2Cc1ccc(F)cc1	-6%[46.1 µM]	-9%	-14%	·	2%[46.1 µM]	·
CCOc1ccc(CCNC(=O)C2Cc3ccccc3N2C(=O)CC)cc1OCC (centres undefined)	·	-3%	4%	·	-23%[46.1 µM]	·
CSc1ncccc1C(=O)NCC1Cc2cc(-c3cnccn3)cc(Cl)c2O1 (centres undefined)	·	i	-12%	·	·	·
Cc1ccc(S(=O)(=O)N2CCCCC2)cc1C(=O)OC1CCCCC1=O (centres undefined)	9%	i	-21%	·	0%[46.1 µM]	·
CC1=CC2=NC(=O)/C(=C\c3cc(C)n(-c4ccccc4F)c3C)C(=N)N2O1	6%	i	-10%	29*	?	59*
Cc1nn(C)c(C)c1S(=O)(=O)N(CC(=O)NCCCN1CCC(C)CC1)c1ccc(C(C)C)cc1	·	·	·	-3	·	2
Cc1ccsc1C(=O)OCc1csc(-c2ccccc2)n1	?	·	-10%	26*	?	102*
Cc1csc(NC(=O)CSc2ccccc2F)n1	?	-14%	-25%	37*	?	84*
CCc1ccc(CSc2nc(-c3ccc(OC)cc3)nc3c2Cc2c(CO)cnc(C)c2O3)cc1	·	-5%	-10%	·	2%[46.1 µM]	·
CCOC(=O)c1cc(-c2ccc(N)cc2)sc1N	-24%	·	·	54*	-28%	66*
CCCCCC[n+]1c(-c2ccccc2)csc1Nc1ccccc1	12%	i	-4%	-7	-11%	-6
Cc1nc(COc2ccccc2Cl)sc1-c1ccnc(N)n1	?	?	?	19*	-6%	49*
O=C(/C=C/c1cccs1)Nc1scc(-c2ccccc2)c1C(=O)O	?	-11%	34%	44*	?	92*
CCOc1ccc(Oc2cc(N)cc([N+](=O)[O-])c2)cc1	12%[46.1 µM]	-20%	-17%	18	0%[46.1 µM]	53*
Oc1ccccc1N=N/C(=N/Nc1ccccc1O)c1ccccc1	·	?	4%	·	·	·
CCOc1ccc2c(c1)C(C)=CC(C)(C)N2S(=O)(=O)c1ccc(C)cc1	2.8µM*	-16%	-13%	-4	?	-25
CCOc1ccc(C(=O)N2CCCC(c3nc(-c4cccs4)no3)C2)cc1 (centres undefined)	-4%	-9%	9%	28*	?	33*
Cc1ccc(S(=O)(=O)c2cn(CC(=O)Nc3ccc4c(c3)OCO4)c3ccc(F)cc3c2=O)cc1	0%[46.1 µM]	-9%	-12%	·	-7%[46.1 µM]	·
CCOC(=O)NN=C1C[C@@H](O)[C@@H](O)[C@@H]2[C@H]3C(=O)N(Cc4ccc5c(c4)OCO5)C(=O)[C@@H]3CC[C@@H]12	-2%[14.2 µM]	·	·	·	·	·
SMILES	Marburg entry inh	VACV mCherry inh	Vaccinia Venus	Cycloheximide cs	Lassa entry inh	Shiga inhibitor
c1ccc(-c2nnc(SCc3nnc(-c4cccs4)o3)o2)cc1	?	·	7.1µM*	9	-1%	19
CCN(CC)c1ccc2nc3c4ccccc4c(=O)cc-3oc2c1	·	·	·	52*	·	65*
COc1cc2nc(N3CCNCC3)nc(N)c2cc1OC	?	·	·	-1	4%	9
O=c1c(S(=O)(=O)c2ccccc2)cn(Cc2ccc(F)cc2)c2cc(N3CCOCC3)c(F)cc12	·	-11%	-3%	·	13%[46.1 µM]	·
CCC1CN(CCNC(=O)c2ccnc(Cl)c2)Cc2cc(OC)ccc2O1 (centres undefined)	·	-6%	-4%	·	·	·
CC1(C)CC(=O)c2cc(NC(=O)c3ccccc3)c(=O)oc2C1	14%	-12%	-7%	27*	?	55*
c1ccc(-c2cc3ccccc3[nH]2)cc1	·	-14%	-9%	33*	·	37*
CCOc1c(Br)cc(C(N)=O)cc1OCc1ccccc1	?	-4%	-25%	4	12µM*	-7
CCN(CC)Cc1ccc(Nc2nccc(-c3cnn4ncccc34)n2)cc1	·	·	·	·	0.04µM*	·
O=C(Nc1ccc2c(c1)OCCO2)c1cccnc1	?	-14%	-8%	25*	?	59*
O=C(C=Cc1ccccc1)NCCNC(=O)C=Cc1ccccc1	?	-11%	3%	·	19%[46.1 µM]	·
CC(CCN1CCCCc2nc(C)c(C)cc21)=NO[C@H](C)c1cn([C@@H]2COC[C@@H]2O)nn1	4%[14.2 µM]	·	·	·	·	·
Cc1ccc(-c2noc(C3CCCN(C(=O)c4ccccc4Br)C3)n2)cc1 (centres undefined)	·	·	·	27*	·	53*
Cc1nn(Cc2ccc(F)cc2)c(C)c1NC(=O)c1cc2ncc(Br)cn2n1	·	·	·	1	·	-14
Cc1nc(C(C)NC(=O)c2cc(COc3ccc(C)c(C)c3)on2)c(C)s1 (centres undefined)	·	·	·	41*	·	125*
O/N=C/c1ccccc1OCc1ccc(Cl)cc1	-13%	-8%	3%	44*	?	63*
CC(=O)c1cccc(NC(=O)Cn2c(C)c3cnn(-c4ccccc4)c(=O)c3c2C)c1	-1%[46.1 µM]	3%	7%	·	7%[46.1 µM]	·
Cc1ccsc1C(=O)NCCc1c[nH]c2ccccc12	4%[46.1 µM]	-19%	-22%	36*	-7%[46.1 µM]	73*
O=C(NCCc1ccccc1)c1ccc(=O)[nH]c1	-1%	-10%[1.46 µM]	-12%	26	26%	57*
Oc1c(C=Nc2cccnc2)sc2ccccc12	17%	0%	-29%	50*	-1%	95*
CCCc1cc(=O)oc2c3c(ccc12)OCN(Cc1ccc(OC)cc1)C3	·	-10%[7.34 µM]	-15%[7.34 µM]	-2	5%[46.1 µM]	-4
CCOC(=O)C(=O)Nc1cc(C)on1	-2%[46.1 µM]	i	-10%	72*	-12%	80*
COC(=O)C(Cc1ccccc1)NC(=O)CNC(=O)c1ccc(Br)cc1 (centres undefined)	4%[46.1 µM]	-13%	-6%	12	·	-16
CCOC(=O)N1CCN(C(=O)CSCC(=O)Nc2nc(-c3ccc4c(c3)OCO4)cs2)CC1	?	·	·	16	7%	26
CCc1cccc(NC(=S)Nc2cccc3ccccc23)c1	·	·	·	46*	·	73
SMILES	Marburg entry inh	VACV mCherry inh	Vaccinia Venus	Cycloheximide cs	Lassa entry inh	Shiga inhibitor
COC(=O)c1c(C)oc2ccc(N(C(=O)c3ccncc3)S(=O)(=O)c3ccc(C)cc3C)cc12	5.6µM*	-11%	?	7	?	-15
CCC(=O)Nc1nc(C)c(-c2csc(Nc3cccc(O)c3)n2)s1	·	·	·	36*	·	50*
N#Cc1ccc(-c2cccs2)nc1SCC(=O)Nc1cccc(C(F)(F)F)c1	?	-15%	-2%	·	-11%[46.1 µM]	·
COCc1ccc(C(=O)N2CCCC(C(=O)c3ccc(SC)cc3)C2)o1 (centres undefined)	-20%	-6%	-22%	10	-29%	-8
Cc1cc(C(=O)Nc2ccc3c(c2)OCCO3)nn1C(C)(C)C	·	·	·	79*	·	140*
CCOC(=O)N1CCC2(CC1)NC(=O)c1ccccc1N2	·	-3%	2%	·	·	·
